DT40 TDP1 no CPT: qHTS for Inhibitors of human tyrosyl-DNA phosphodiesterase 1 (TDP1): qHTS in cells in absence of CPT. DT40 Tdp1-/- hTDP1 cells, no CPT, ATP luminescence, 48 h. Potency, µM (highest dose often 46.2 µM), usual class: inhibitors. 420,000 compounds, 15% hits; further: nearly all actives have a fitted effect of over 55% in size
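Cells were dispensed at 400 per well, compounds added by pin tool, plates incubated ≥48 hr at 37 °C, then CellTiter-Glo added for 30 min at room temperature before luminescence reading. Line: DT40 Tdp1-/- complemented with hTDP1; camptothecin omitted.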
ALOX12 inh: inhibitors of human 12S-lipoxygenase ALOX12 | AID 1671190 | Potency, µM (doses to about 108 µM), actives largely listed as inhibitors | 580,000 compounds, 1.1% hits | purified 12hLO, xylenol orange hydroperoxide absorbance
Target sequence (P18054 whole entry, looked up): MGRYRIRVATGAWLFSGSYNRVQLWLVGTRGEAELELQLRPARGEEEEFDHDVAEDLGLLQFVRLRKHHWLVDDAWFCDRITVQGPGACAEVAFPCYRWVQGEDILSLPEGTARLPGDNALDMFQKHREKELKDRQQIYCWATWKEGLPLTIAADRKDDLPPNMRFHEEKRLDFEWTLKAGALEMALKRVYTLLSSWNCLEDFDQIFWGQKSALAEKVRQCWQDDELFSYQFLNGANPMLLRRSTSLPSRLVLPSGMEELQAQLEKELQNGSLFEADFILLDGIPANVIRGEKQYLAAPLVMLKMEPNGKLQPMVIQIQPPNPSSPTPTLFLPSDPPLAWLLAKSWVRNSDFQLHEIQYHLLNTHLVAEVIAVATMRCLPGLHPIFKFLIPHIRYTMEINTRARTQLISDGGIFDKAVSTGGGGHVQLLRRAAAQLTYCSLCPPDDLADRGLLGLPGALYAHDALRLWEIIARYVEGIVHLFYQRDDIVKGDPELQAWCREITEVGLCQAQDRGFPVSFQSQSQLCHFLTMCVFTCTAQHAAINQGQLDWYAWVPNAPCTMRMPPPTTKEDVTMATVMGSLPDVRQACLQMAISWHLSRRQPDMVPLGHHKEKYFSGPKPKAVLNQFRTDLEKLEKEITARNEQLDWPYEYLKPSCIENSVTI
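Purified human 12hLO at 150 nM in 25 mM Hepes, 0.01% Triton X-100, pH 7.0, preincubated 15 min at room temperature with compound. Reaction started with 40 uM arachidonic acid, 30 min at room temperature. Hydroperoxide measured by Fe-xylenol orange, 573/405 nm absorbance ratio.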
HT1080 IDH1KD tx: toxicity to HT-1080 IDH1 knockdown cells (counter line); HT-1080 IDH1 knockdown viability, ATP luminescence, 48 h; Potency, µM (top dose mostly 46.1 µM), usual class: cytotoxic; 360,000 compounds, 2% hits; AID 686971
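Assay cells: HT-1080 with IDH1 knockdown, 750 per well, RPMI/5% FBS. Exposure: 48 h at 37 °C following 2 h pre-incubation. Read: CellTiter-Glo luminescence; fitted concentration-response, curve class assigned.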
DT40 TDP1 CPT: DT40-hTDP1 cell growth loss with CPT; chicken DT40 Tdp1-/-;hTDP1 cells + 20 nM CPT, ATP luminescence, 48 h; 420,000 compounds, 12% hits; AID 686979; Potency, µM (doses to about 46.2 µM), hits mostly inhibitors; further: nearly all actives have a fitted effect of over 55% in size
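Chicken DT40 Tdp1-/- cells stably complemented with human TDP1 were seeded at 400 cells/well in medium containing 20 nM camptothecin, exposed to pin-transferred compounds, and grown at 37 °C for at least 48 hr. Viability was read as ATP luminescence.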
IL1B secr inh: inhibitors of inflammasome signaling (IL-1 beta secretion) | THP-1 LPS/ATP IL-1B secretion, AlphaLISA, 16 h; active compounds read low | activity change, % at 57.5 µM | 360,000 compounds, 4.7% hits; in the data active means activity change below about -50%; inconclusive means mostly about -30% to -49%
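THP-1 cells pretreated 1 hr with compounds (up to 57.5 uM final), then stimulated with LPS (250 ng/mL final) plus ATP (1.25 mM final); secreted IL-1B measured by AlphaLISA after 16 hr, decreased signal indicating inhibition.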
HT1080-NT tox: kills 2HG-producing HT-1080-NT fibrosarcoma cells | HT-1080-NT fibrosarcoma viability, CellTiter-Glo ATP luminescence, 48 h | Potency, µM (highest dose often 46.1 µM), hits mostly cytotoxic | 360,000 compounds, 1.6% hits;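 further: NT is the 2HG producing partner of a matched IDH1 knockdown line; nearly all actives have a fitted effect of over 55% in size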
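A 48-hour cytotoxicity screen used HT-1080-NT cells plated 2 hours before compound delivery. ATP-based CellTiter-Glo luminescence measured viability, normalized to DMSO and no-cell controls.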
Hits are given with their value; i = inactive; ? = inconclusive; nt = no result shown; [ ] = remark or other dose. This is one part of a sample in which hits are shown more often than they occur. Unless noted, the call rests on the fitted dose curve; in most records, active means well fitted curve in the direction sought with a large enough effect; inconclusive means small, poorly fitted or top-dose-only effect, or another doubt; inactive means no such curve, though single readings can be large; an effect the other way counts as inactive or inconclusive.

SMILES | DT40 TDP1 no CPT | ALOX12 inh | HT1080 IDH1KD tx | DT40 TDP1 CPT | IL1B secr inh | HT1080-NT tox
Cc1c(C(=O)Nc2nccs2)sc2nc(-c3cccs3)cc(C(F)(F)F)c12 | 23µM | i | ? | 18µM | i | ?
CC(C)OC(=O)COc1ccc(/C=C(/C#N)c2nc3ccccc3[nH]2)cc1 | nt | i | nt | nt | nt | nt
O=C(CN1CCN(C(=O)C2CCN(C(=O)/C=C/c3ccccc3)CC2)CC1)Nc1ccc(F)cc1 | ? | i | i | ? | -83 | i
O=C1C2C3C=CC(C3)C2C(=O)N1CCN1CCN(Cc2ccc([N+](=O)[O-])cc2)CC1 (stereo not given) | 16µM | i | i | ? | i | i
COC(=O)C(O)(c1ccc(NC(=O)c2ccc(F)cc2)cc1)C(F)(F)F (stereo not given) | nt | i | nt | nt | nt | nt
O=C(c1ccncc1)N1N=C(c2ccc(Cl)cc2)CC1c1ccccc1O (stereo not given) | ? | ? | i | ? | ? | i
CCOc1ccc(CCNC(=O)CN2C(=O)COc3ccc(S(=O)(=O)N4CCCCCC4)cc32)cc1 | nt | i | nt | nt | nt | nt
COc1cc(Nc2nc3ccccc3n3nnnc23)cc(OC)c1OC | 9.2µM | i | i | 8.2µM | i | i
Cc1ccc(Cn2c(C(=O)Nc3cccc(Cl)c3)cc3sccc32)cc1 | ? | ? | nt | 18µM | nt | nt
COc1cccc(-c2ccc(=O)n(CC(=O)N3CCc4ccccc4C3)n2)c1 | nt | i | nt | nt | nt | nt
COc1cccc(NCc2nnc(C(=O)N3CCC[C@@H]3c3cccc(F)c3)n2-c2ccccc2)c1 | nt | i | nt | nt | nt | nt
O=C1NC2(CCCCC2)NN1c1ccccc1 | ? | ? | 5.2µM | i | i | ?
COc1ccccc1NC(=O)Nc1nc(C(N)Cc2ccc(C(F)(F)F)cc2)cs1 (stereo not given) | 15µM | ? | nt | 13µM | i | nt
COc1ccc(-c2nnc(SCc3nnc(C)o3)n2CCc2ccccc2)cc1 | nt | i | nt | nt | nt | nt
Cc1ccc(Cl)cc1-n1ncc2c(Nc3cccc(C)c3C)ncnc21 | 16µM | ? | nt | 16µM | nt | nt
CCC(=O)c1cn(CC(=O)Nc2ccccc2F)c2ccccc12 | i | i | i | i | i | i
Cc1[nH]c(=O)[nH]c1C(=O)CCCCC(=O)O | i | i | i | i | -94.9 | i
COc1ccc(CN2CCN(C(C)c3nnc(-c4ccccc4)o3)CC2)cc1F (stereo not given) | nt | i | nt | nt | nt | nt
COc1cc(/C=C(/C#N)C(=O)Nc2cccc3ncccc23)ccc1OCC(C)C | nt | i | nt | nt | nt | nt
c1ccc(C2[C@H]3CN(Cc4cccnc4)[C@H](c4ccccc4)C34CC2(c2cccnc2)C4)cc1 (stereo not given in full) | ? | i | ? | ? | i | ?
COc1ccc(S(=O)(=O)Cc2ccc(C(=O)N3CCN(c4cccc(C)c4)C(C)C3)o2)cc1 (stereo not given) | 5.17µM | i | 11.6µM | 5.17µM | i | 2.59µM
CCC(CC)NC(=O)c1cc2ccccc2cc1OC | nt | i | nt | nt | nt | nt
O=C(NCc1ccc(F)cc1)c1c2c(nc3ccccc13)C(=O)N(C1CCCCC1)C2 | ? | i | nt | ? | nt | nt
NCC12CC3CC(C1)CC(CC(=O)O)(C3)C2 | nt | i | nt | nt | nt | nt
CSc1nc(N)c(C#N)c(-c2ccc(Cl)cc2)c1C#N | 16.4µM | i | ? | i | i | ?
SMILES | DT40 TDP1 no CPT | ALOX12 inh | HT1080 IDH1KD tx | DT40 TDP1 CPT | IL1B secr inh | HT1080-NT tox
O=C(N/N=C/c1cccs1)c1[nH]ncc1Br | i | i | i | i | ? | i
COc1ccc2c(C)c(CC(=O)NCCN3CCOCC3)c(=O)oc2c1C | nt | i | nt | nt | nt | nt
c1ccc(-n2ncc3c(NC4CCCCCC4)ncnc32)cc1 | ? | i | i | ? | -53 | i
CCn1cc(C(=O)NC(C)C)c(=O)c2cc(F)c(N3CCN(C(=O)c4ccco4)CC3)cc21 | 18µM | i | i | ? | i | i
Cc1ccc(S(=O)(=O)NCc2nc3cccnc3n2Cc2ccccc2Cl)c(C)c1 | ? | i | nt | ? | nt | nt
CC(C)C[C@@]12C(=O)N(c3ccc(Br)cc3)C(=O)N1[C@H](c1ccc(Br)cc1)[C@@H]1C(=O)N(C(C)(C)C)C(=O)[C@@H]12 | ? | ? | i | ? | i | i
CCc1ccc(NC(=O)c2c(OC)cc(=O)n3c2CCCC3)cc1 | nt | i | nt | nt | nt | nt
CCCCn1nc(C(=O)N2CCCC2c2cccs2)c2ccccc2c1=O (stereo not given) | nt | i | nt | nt | nt | nt
O=C([C@@H]1C[C@H](Oc2cccnc2)CN1C(=O)c1n[nH]c(=O)c2ccccc12)N1CCCC1 | nt | i | nt | nt | nt | nt
Nc1nc(Sc2ccc([N+](=O)[O-])c3nonc23)c2[nH]cnc2n1 | 3.3µM | 32µM | 1.8µM | 1.8µM | -119 | 4.6µM
O=C(CCC1N=C2c3ccccc3N=C(SCc3ccc(Cl)cc3)N2C1=O)NC1CCCCC1 (stereo not given) | 13µM | i | nt | i | nt | nt
Cc1ccc(-n2nc3c(=O)n(C(C)C(=O)NCCCc4ccccc4)nc(C)c3c2C)cc1 (stereo not given) | 9.2µM | i | i | 16µM | i | i
COc1ccc(CCN2C(=O)c3ccccc3C2c2nnnn2Cc2ccccc2)cc1OC (stereo not given) | ? | i | i | ? | i | i
CCOCCn1ccc2c(OCC(=O)Nc3ccc(C(N)=O)cc3)cccc2c1=O | 15µM | i | nt | ? | nt | nt
Cc1c(Cl)cccc1-n1c(SCC(=O)NCc2ccccc2)nc2n[nH]c(C)c2c1=N | 12µM | i | nt | 15µM | nt | nt
CC(C)(C)S(=O)N1Cc2cc(CO)ccc2[C@@H]1CCO (stereo not given in full) | i | i | i | i | i | i
O=S(=O)(Nc1ccc(F)cc1Cl)c1ccc(-c2cnc(C3CC3)o2)cc1 | 0.73µM | i | ? | 0.65µM | i | 1.2µM
OCCSc1nc(-c2ccccc2)nc2ccc(F)cc12 | ? | i | i | ? | i | i
Cc1ccc2cc(CN(Cc3ccccc3)Cc3nnnn3C3CCCC3)c(=O)[nH]c2c1 | 12.6µM | i | ? | 18.4µM | -63.4 | ?
Cc1cc(NC(=O)c2cnn3c(C(F)F)cc(-c4ccccc4)nc23)no1 | 9.2µM | i | i | 15µM | i | i
CC(C)OC(=O)c1cc(C(=O)c2cc(F)ccc2O)coc1=N | i | i | i | i | i | i
CC1CC(C)CN(c2ncnc3c2cnn3C)C1 (stereo not given) | ? | i | i | i | i | i
CCOc1ccc(Nc2nc(-c3cccc(Cl)c3)c3c(n2)-c2ccccc2OC3)cc1 | ? | i | nt | i | nt | nt
CC(C)N=C(N)/N=C(\N)Nc1ccc(Cl)cc1 | nt | i[22.9 µM] | nt | nt | nt | nt

Screening results: PubChem, National Center for Advancing Translational Sciences (NCATS)
